Unmarked numbers belong to inactive results. Calls of active or inactive are those of the source.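 The calls were made as follows, unless noted: active = mean inhibition above 46.5%, the solvent-only control mean plus 3 SD; inactive = the rest.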
Experiments:
[1] = test system: transactivating tegument protein VP16 (Human herpesvirus 1); experiment: VP16 transactivation reporter inhibitors, counter-screen for SRC2 inhibitor project, cell-based, luminescence, single concentration (AID 652007; in the data active = inhibition above about 36%); conditions: cell-based VP16 transactivation luciferase reporter, at 8.9 µM, hits give high values
[2] = biological target: Nuclear receptor coactivator 2 (Homo sapiens) (UniProt Q15596); experiment: SRC2 coactivator transcriptional activity inhibitors, confirmation, cell-based, luminescence, HEK293, triplicate (AID 652008); conditions: HEK293 GAL4-SRC2 luciferase reporter, at 8.9 µM, hits give high values;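 also: 0% = DMSO-treated cells and 100% = Gossypol at 36 µM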
Sequence of Nuclear receptor coactivator 2 (Homo sapiens) (Q15596 whole entry, looked up, the tested form may be a part): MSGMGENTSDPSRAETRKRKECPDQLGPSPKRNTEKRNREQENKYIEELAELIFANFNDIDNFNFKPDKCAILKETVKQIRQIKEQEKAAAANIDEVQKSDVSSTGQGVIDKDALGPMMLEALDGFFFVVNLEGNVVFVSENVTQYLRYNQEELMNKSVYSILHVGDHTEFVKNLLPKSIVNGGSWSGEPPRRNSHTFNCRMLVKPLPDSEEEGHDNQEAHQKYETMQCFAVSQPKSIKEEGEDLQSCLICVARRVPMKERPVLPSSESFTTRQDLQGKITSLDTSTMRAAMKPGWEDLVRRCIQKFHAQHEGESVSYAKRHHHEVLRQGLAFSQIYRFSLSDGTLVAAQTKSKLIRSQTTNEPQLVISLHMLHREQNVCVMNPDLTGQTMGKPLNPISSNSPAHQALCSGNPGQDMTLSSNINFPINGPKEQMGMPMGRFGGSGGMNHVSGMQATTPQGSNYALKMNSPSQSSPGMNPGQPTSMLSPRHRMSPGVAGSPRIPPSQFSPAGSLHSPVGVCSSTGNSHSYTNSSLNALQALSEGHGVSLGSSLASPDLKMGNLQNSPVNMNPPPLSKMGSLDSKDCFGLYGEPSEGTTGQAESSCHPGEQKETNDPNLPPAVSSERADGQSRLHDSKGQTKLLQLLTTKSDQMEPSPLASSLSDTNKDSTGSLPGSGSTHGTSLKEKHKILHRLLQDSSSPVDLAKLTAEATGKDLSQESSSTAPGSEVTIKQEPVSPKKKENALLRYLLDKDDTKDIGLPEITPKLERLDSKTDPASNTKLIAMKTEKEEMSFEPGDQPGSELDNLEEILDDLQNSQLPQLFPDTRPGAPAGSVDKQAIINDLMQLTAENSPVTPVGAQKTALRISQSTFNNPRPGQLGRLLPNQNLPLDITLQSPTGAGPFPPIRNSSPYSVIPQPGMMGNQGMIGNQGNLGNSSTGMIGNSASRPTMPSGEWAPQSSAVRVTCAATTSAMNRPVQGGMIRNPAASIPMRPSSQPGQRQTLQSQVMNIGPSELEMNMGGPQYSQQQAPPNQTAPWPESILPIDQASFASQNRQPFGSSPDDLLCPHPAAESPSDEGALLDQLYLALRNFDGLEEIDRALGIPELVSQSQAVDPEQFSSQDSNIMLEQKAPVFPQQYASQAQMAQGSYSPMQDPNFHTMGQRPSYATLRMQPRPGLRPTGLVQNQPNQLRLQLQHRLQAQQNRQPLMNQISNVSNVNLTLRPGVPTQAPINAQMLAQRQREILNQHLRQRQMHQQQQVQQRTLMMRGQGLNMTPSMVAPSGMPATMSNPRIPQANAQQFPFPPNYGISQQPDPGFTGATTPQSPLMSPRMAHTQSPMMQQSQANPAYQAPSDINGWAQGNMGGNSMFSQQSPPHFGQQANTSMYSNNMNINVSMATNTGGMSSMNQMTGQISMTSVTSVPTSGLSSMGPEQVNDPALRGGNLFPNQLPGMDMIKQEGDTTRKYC

Question: For Cc1ccc(Cl)cc1N1CCN(C(=O)CCS(=O)(=O)c2ccc3c(c2)NC(=O)CO3)CC1, which inhibition [1] is on record?
Answer: 13.9%

Question: And the inhibition [2]?
Answer: 30.1%

Question: Which results are given for C=CC[C@]12CC=CC(=O)[C@@]1(O)O[C@H](c1ccc(OC)c(OC)c1)[C@H]2C?
Answer: inhibition [1]: 22.7%; inhibition [2]: 32%

Question: For CC(C)(C)c1ccc(OC(=O)Nc2ccc(O)c(C(=O)O)c2)cc1, which inhibition [1] is on record?
Answer: 7.15%

Question: And the inhibition [2]?
Answer: 30.5%

Question: For Cn1nnnc1Sc1ncnc2scc(-c3cccc(S(C)(=O)=O)c3)c12, which inhibition [1] is on record?
Answer: 21.7%

Question: And the inhibition [2]?
Answer: 2.26%

Question: Cc1ccc(O)c(/C=N/NC(=O)Cc2ccc(Cl)cc2)c1 was tested. Which inhibition [1] did it give?
Answer: -11.1%

Question: And the inhibition [2]?
Answer: -13.9%

Question: With C=CS(=O)(=O)N(Cc1nnn(Cc2ccccc2)c1Br)[C@H](C(=O)OC)C(C)C as the compound, how does the inhibition [1] read?
Answer: 18.8%

Question: And the inhibition [2]?
Answer: 27.4%

Question: Which inhibition [1] does the source give for CCOc1ccc(NS(=O)(=O)c2ccc(C(=O)NC3CCN(Cc4ccccc4)CC3)cc2)cc1 here?
Answer: -3.23%

Question: And the inhibition [2]?
Answer: 8.19%

Question: What does the source list for Cc1ccc2cccc(NS(=O)(=O)c3ccccc3)c2n1?
Answer: inhibition [1]: 75.5% (active); inhibition [2]: -19.5%

Question: Which results are given for Cc1ccc(C(=O)O/N=C(\N)c2ccccn2)cc1C?
Answer: inhibition [1]: -29.9%; inhibition [2]: -24.9%

Question: CCOC(=O)c1c(C)nn(-c2ccc(NC(=O)c3c(C)noc3C)cc2)c1C was tested. Which inhibition [1] did it give?
Answer: 11.6%

Question: And the inhibition [2]?
Answer: 52.8% (active)

Question: For COC(=O)c1ccc(CSc2nc3sc(C)c(C)c3c(=O)[nH]2)cc1, which inhibition [1] is on record?
Answer: -20.1%

Question: What about the inhibition [2] of the same compound?
Answer: -17.4%

Question: For CC(=O)O[C@@H]1C[C@H]2C(C)(C)C(=O)C=C[C@]2(C)[C@H]2CC[C@@]3(C)[C@H](c4ccoc4)OC(=O)[C@H]4O[C@]43[C@@]21C, which inhibition [1] is on record?
Answer: 35.9% (active)

Question: And the inhibition [2]?
Answer: 27%

Question: Cc1cc(Cl)c(S(=O)(=O)N2CCN(c3ccccn3)CC2)cc1OCC(=O)NC1CCCCC1 was tested. Which inhibition [1] did it give?
Answer: 10.5%

Question: And the inhibition [2]?
Answer: 16.3%

Question: CC(C)(C)c1nnc2sc(SCC(=O)c3cccs3)nn2c1=O was tested. Which inhibition [1] did it give?
Answer: 15.5%

Question: And the inhibition [2]?
Answer: 30%

Question: Which results are given for O=c1[nH]sc2ccccc12?
Answer: inhibition [1]: 7.96%; inhibition [2]: 8.22%

Question: For NC(=S)N1OC[C@@H]2COc3ccc4ccccc4c3[C@@H]21, which inhibition [1] is on record?
Answer: 2.09%

Question: And the inhibition [2]?
Answer: 48.6% (active)

Question: Which inhibition [1] does the source give for COc1ccc(NS(=O)(=O)c2ccc(OC)c(N(C)S(=O)(=O)c3ccc(Cl)cc3)c2)cc1 here?
Answer: 17.3%

Question: What about the inhibition [2] of the same compound?
Answer: 31.2%

Question: For CCOC(=O)CCSc1nc(C(C)(C)C)cc(C(F)(F)F)c1C#N, which inhibition [1] is on record?
Answer: -14.2%

Question: And the inhibition [2]?
Answer: -27.6%

Question: Which results are given for COn1c2c(c3c4nonc4ccc31)CCCC2?
Answer: inhibition [1]: 0.98%; inhibition [2]: 18.7%

Question: With CC(C)(C)c1ccc(Cn2c(=O)cnc3ccccc32)cc1 as the compound, how does the inhibition [1] read?
Answer: 22.6%

Question: What about the inhibition [2] of the same compound?
Answer: 56.7% (active)

Question: How did the inhibition [1] turn out when Cc1ccc(N(C(=O)c2ccc3c(c2)OCO3)C2C=CS(=O)(=O)C2)cc1C (centres undefined) was run?
Answer: 0.8%

Question: And the inhibition [2]?
Answer: -17.6%

Question: For CN(Cc1ccccc1)C(=O)c1ccc(NC(=O)C2CCN(C(=O)OC(C)(C)C)CC2)cc1, which inhibition [1] is on record?
Answer: 15.8%

Question: And the inhibition [2]?
Answer: 60.4% (active)

Question: For O=S(=O)(c1ccc(NC(=S)NCc2ccco2)cc1)N1CCCCC1, which inhibition [1] is on record?
Answer: -14.6%

Question: And the inhibition [2]?
Answer: 4.68%

Question: With COc1ccc(O)c(C(=O)c2cnn(S(=O)(=O)c3ccc(C)cc3)c2)c1 as the compound, how does the inhibition [1] read?
Answer: -7.7%

Question: And the inhibition [2]?
Answer: 7.12%

Question: How did the inhibition [1] turn out when O=C(NCCCN1CCOCC1)c1cc(-c2ccc(Br)cc2)on1 was run?
Answer: -7.7%

Question: And the inhibition [2]?
Answer: 13.1%

Question: For CCS(=O)(=O)c1ncc(Cl)c(C(=O)Nc2ccc(S(=O)(=O)N(C)c3ccccc3)cc2)n1, which inhibition [1] is on record?
Answer: 65.2% (active)

Question: And the inhibition [2]?
Answer: 98% (active)

Question: Which inhibition [1] does the source give for CC(=O)C1C(=O)c2c(cccc2[N+](=O)[O-])C1=Nc1cccc(Cl)c1 (centres undefined) here?
Answer: -60.3%

Question: And the inhibition [2]?
Answer: -35.9%

Question: Which results are given for COc1cccc(Nc2nc(NCCO)c3ccccc3n2)c1?
Answer: inhibition [1]: -14.1%; inhibition [2]: 31.5%

Question: What does the source list for CC(C)(CN1CCC(Cc2ccccc2)CC1)NS(=O)(=O)c1ccccc1?
Answer: inhibition [1]: 13.9%; inhibition [2]: 32.5%

Question: C[C@@H]1C(c2ccc(F)cc2)=NN(c2ccccc2)[C@H]1C(=O)N1CCOC1=O was tested. Which inhibition [1] did it give?
Answer: -11.2%

Question: And the inhibition [2]?
Answer: -21.5%

Question: What does the source list for COc1ccc(CCNC(=S)N2CCC(C(=O)c3ccc(F)cc3)CC2)cc1OC?
Answer: inhibition [1]: 11.5%; inhibition [2]: 20.5%

Question: Which results are given for CC1=CC(C)(C)Nc2ccc(OC(=O)CN3C(=O)c4ccccc4C3=O)cc21?
Answer: inhibition [1]: -37.1%; inhibition [2]: 26.9%
